The results in this text go back to PubChem BioAssay (NCI).

Structures are written as SMILES. About 79,000 compounds went through this panel and 15% of them were active in at least one assay; those are over-represented in the sample as a whole. A number with no mark means an inactive call. Active and inactive are the calls of the source. Rule as the data show it: active = growth inhibition above about 70%; inactive = the rest.

Test [1] can be described thus: NCI Yeast Anticancer Drug Screen. Data for the rad50 strain (AID 155).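 Also: 0% = growth of vehicle-only cultures of the same strain.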 As to conditions: S. cerevisiae rad50 strain growth inhibition, stronger effect = higher value. The gist of the method:
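Cells are treated with compound, grown, and their growth is then scored against vehicle-only cultures of the same repair-deficient yeast strain.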

A short description of test [2]: NCI Yeast Anticancer Drug Screen. Data for the mec2-1 strain (AID 157). As to conditions: S. cerevisiae mec2-1 strain, stronger effect = higher value. The gist of the method: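 Mutant yeast (mec2-1) grown with compound; growth inhibition relative to vehicle control reported.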
Test [3] is described as follows: NCI Yeast Anticancer Drug Screen. Data for the sgs1 mgt1 strain (AID 161).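 Also: 0% = growth of cultures given vehicle only.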 Conditions: S. cerevisiae sgs1 mgt1 strain, stronger effect = higher value. The gist of the method:
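This yeast growth screen uses a strain with defined DNA-repair lesions; compound-treated growth is compared with vehicle-treated growth.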

Test [4] can be described thus: NCI Yeast Anticancer Drug Screen. Data for the cln2 rad14 strain (AID 165).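 Also: 0% = growth equal to vehicle treated cultures.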 As to conditions: S. cerevisiae cln2 rad14 strain, stronger effect = higher value. In short, it runs like this: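 Readout is yeast growth inhibition versus vehicle-treated controls, using a strain with cln2 and rad14 alterations exposed to compound.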
Test [5] in a line: NCI Yeast Anticancer Drug Screen. Data for the bub3 strain (AID 167). Conditions: S. cerevisiae bub3 mutant strain, stronger effect = higher value. In short, it runs like this:
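Part of a panel of yeast mutants defective in DNA damage repair or cell cycle regulation. Each strain is grown with compound, and inhibition is calculated relative to solvent-treated cultures.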

Test [6] in a line: NCI Yeast Anticancer Drug Screen. Data for the mlh1 rad18 strain (AID 175). As to conditions: S. cerevisiae mlh1 rad18 strain growth inhibition, stronger effect = higher value. In short, it runs like this:
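Genetically defined yeast (DNA repair-deficient) exposed to compounds; growth inhibition determined relative to vehicle.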

Setting [7] is: at 5.0 µM (retest, dose inferred, filed as 0.5).
Where [8] appears, read: at 50.0 µM (retest, dose inferred, filed as 5.0).

With `CC(=O)O.[RuH].c1ccc([PH+](c2ccccc2)c2ccccc2)cc1.c1ccc([PH+](c2ccccc2)c2ccccc2)cc1.c1ccc([PH+](c2ccccc2)c2ccccc2)cc1`, the growth inhibition is -10% in test [1] (setting [7]); 75% (active) in test [1] (setting [8]); 43.5% in test [1] (at 50.0 µM); -15% in test [2] (setting [7]); 90% (active) in test [2] (setting [8]); 70.9% (active) in test [2] (at 50.0 µM). For the same compound, the growth inhibition is -5% in test [3] (setting [7]); 68% in test [3] (setting [8]); 72.5% (active) in test [3] (at 50.0 µM); -9% in test [4] (setting [7]); 91% (active) in test [4] (setting [8]); 75% (active) in test [4] (at 50.0 µM). For the same compound, the growth inhibition was 35% in test [5] (setting [7]); 89% (active) in test [5] (setting [8]); 72.5% (active) in test [5] (at 50.0 µM); -20% in test [6] (setting [7]); 89% (active) in test [6] (setting [8]); 66.5% in test [6] (at 50.0 µM).

For the compound `CC1=C2C(=CC(C)(C)[C@@H]2O)C(=O)[C@](C)(O)C12CC2`, the growth inhibition was 44% in test [1] (setting [7]); 92% (active) in test [1] (setting [8]); 80.6% (active) in test [1] (at 50.0 µM); 12% in test [2] (setting [7]); 96% (active) in test [2] (setting [8]); 89.8% (active) in test [2] (at 50.0 µM). For the same compound, the growth inhibition was 53% in test [3] (setting [7]); 91% (active) in test [3] (setting [8]); 80.8% (active) in test [3] (at 50.0 µM); 23% in test [4] (setting [7]); 90% (active) in test [4] (setting [8]); 84.8% (active) in test [4] (at 50.0 µM). Further, the growth inhibition in test [5] (setting [7]) is 12%; in test [5] (setting [8]) it was 39%; in test [5] (at 50.0 µM), 7.1%; in test [6] (setting [7]), 35%; in test [6] (setting [8]) it was 91% (active); in test [6] (at 50.0 µM), 78.3% (active).

On to `[Cl-].[Cl-].[Cl-].[O-]c1cccc2cccnc12.[O-]c1cccc2cccnc12.[O]=[Mo]`, for which the growth inhibition in test [1] (setting [7]) was 96% (active); in test [1] (setting [8]), 96% (active); in test [1] (at 50.0 µM) it was 87.5% (active); in test [2] (setting [7]), 73% (active); in test [2] (setting [8]), 73% (active); in test [2] (at 50.0 µM) it was 91.4% (active). The growth inhibition in test [3] (setting [7]) is 72% (active); in test [3] (setting [8]), 72% (active); in test [3] (at 50.0 µM), 89.2% (active); in test [4] (setting [7]) it was 96% (active); in test [4] (setting [8]), 96% (active); in test [4] (at 50.0 µM), 88.6% (active). Further, the growth inhibition in test [5] (setting [7]) is 64%; in test [5] (setting [8]), 64%; in test [5] (at 50.0 µM) it was 90.4% (active); in test [6] (setting [7]) it was 72% (active); in test [6] (setting [8]) it was 72% (active); in test [6] (at 50.0 µM), 87.7% (active).

Consider `Nc1cc2[nH]cnc2c([Se])n1`, for which the growth inhibition in test [1] (setting [7]) is -155%; in test [1] (setting [8]), -6%; in test [1] (at 50.0 µM), 56%; in test [2] (setting [7]) it was -39%; in test [2] (setting [8]), -11%; in test [2] (at 50.0 µM) it was 62.9%. In addition, the growth inhibition is -54% in test [3] (setting [7]); 19% in test [3] (setting [8]); 48% in test [3] (at 50.0 µM); -60% in test [4] (setting [7]); -33% in test [4] (setting [8]); 7.45% in test [4] (at 50.0 µM). The growth inhibition was -75% in test [5] (setting [7]); 21% in test [5] (setting [8]); 57.5% in test [5] (at 50.0 µM); -141% in test [6] (setting [7]); -29% in test [6] (setting [8]); 83.8% (active) in test [6] (at 50.0 µM).

Take `O=[N+]([O-])c1cc(-c2ccccc2)ccc1O`: the growth inhibition in test [1] (setting [7]) was -3%; in test [1] (setting [8]) it was 10%; in test [1] (at 50.0 µM) it was 98% (active); in test [2] (setting [7]) it was 5%; in test [2] (setting [8]) it was 12%; in test [2] (at 50.0 µM) it was 98.7% (active). For the same compound, the growth inhibition is -1% in test [3] (setting [7]); 7% in test [3] (setting [8]); 97.4% (active) in test [3] (at 50.0 µM); -3% in test [4] (setting [7]); 2% in test [4] (setting [8]); 98% (active) in test [4] (at 50.0 µM). Besides, the growth inhibition in test [5] (setting [7]) is 0%; in test [5] (setting [8]), -2%; in test [5] (at 50.0 µM), 96.2% (active); in test [6] (setting [7]), -1%; in test [6] (setting [8]) it was 7%; in test [6] (at 50.0 µM) it was 98.8% (active).

On to `COc1ccc(Br)c(/C=C/[N+](=O)[O-])c1`, for which the growth inhibition in test [1] (setting [7]) was 23%; in test [1] (setting [8]), 90% (active); in test [1] (at 50.0 µM), 99.5% (active); in test [2] (setting [7]) it was 11%; in test [2] (setting [8]), 96% (active); in test [2] (at 50.0 µM), 99.7% (active). In addition, the growth inhibition is 16% in test [3] (setting [7]); 82% (active) in test [3] (setting [8]); 99.7% (active) in test [3] (at 50.0 µM); 0% in test [4] (setting [7]); 65% in test [4] (setting [8]); 11.7% in test [4] (at 50.0 µM). Further, the growth inhibition in test [5] (setting [7]) is 5%; in test [5] (setting [8]), 92% (active); in test [5] (at 50.0 µM), 95.5% (active); in test [6] (setting [7]), 6%; in test [6] (setting [8]) it was 96% (active); in test [6] (at 50.0 µM), 87.8% (active).

As for `CC1=C(N2CC2)C(=O)c2nc3n(c2C1=O)CCC3OC(=O)CCl` (stereo not given), the growth inhibition in test [1] (setting [7]) is 28%; in test [1] (setting [8]), 61%; in test [1] (at 50.0 µM), 46.5%; in test [2] (setting [7]), 6%; in test [2] (setting [8]), 47%; in test [2] (at 50.0 µM), 57%. Moreover, the growth inhibition in test [3] (setting [7]) was 18%; in test [3] (setting [8]) it was 60%; in test [3] (at 50.0 µM), 72.2% (active); in test [4] (setting [7]) it was 5%; in test [4] (setting [8]), 31%; in test [4] (at 50.0 µM) it was 57.9%. Further, the growth inhibition in test [5] (setting [7]) is 24%; in test [5] (setting [8]), 19%; in test [5] (at 50.0 µM), 6%; in test [6] (setting [7]), 23%; in test [6] (setting [8]), 67%; in test [6] (at 50.0 µM), 66.1%.

As to `C[As](C)SCCC(N)C(=O)NC(CCS[As](C)C)C(=O)O` (stereo not given), the growth inhibition was 30% in test [1] (setting [7]); 98% (active) in test [1] (setting [8]); 88.9% (active) in test [1] (at 50.0 µM); 20% in test [2] (setting [7]); 99% (active) in test [2] (setting [8]); 90.8% (active) in test [2] (at 50.0 µM). For the same compound, the growth inhibition in test [3] (setting [7]) was -3%; in test [3] (setting [8]) it was 99% (active); in test [3] (at 50.0 µM), 89.8% (active); in test [4] (setting [7]), 35%; in test [4] (setting [8]), 98% (active); in test [4] (at 50.0 µM), 92.2% (active). The growth inhibition in test [5] (setting [7]) is 2%; in test [5] (setting [8]), 97% (active); in test [5] (at 50.0 µM), 90% (active); in test [6] (setting [7]), 27%; in test [6] (setting [8]) it was 99% (active); in test [6] (at 50.0 µM) it was 75.5% (active).

Consider `O=C(O)c1ccccc1.[Zn+2]`, for which the growth inhibition in test [1] (setting [7]) is 1%; in test [1] (setting [8]), -5%; in test [1] (at 50.0 µM), 19.4%; in test [2] (setting [7]) it was 3%; in test [2] (setting [8]) it was -10%; in test [2] (at 50.0 µM), 8.6%. In addition, the growth inhibition was 4% in test [3] (setting [7]); 9% in test [3] (setting [8]); 15.5% in test [3] (at 50.0 µM); -3% in test [4] (setting [7]); -21% in test [4] (setting [8]); -74.6% in test [4] (at 50.0 µM). Moreover, the growth inhibition in test [5] (setting [7]) is -8%; in test [5] (setting [8]) it was -1%; in test [5] (at 50.0 µM), 45.6%; in test [6] (setting [7]), 6%; in test [6] (setting [8]), 10%; in test [6] (at 50.0 µM), 1.9%.

As to `Cc1ccc2c(c1)N(CCN(CCCl)CCCl)c1c(ccc3ccccc13)S2`, the growth inhibition in test [1] (setting [7]) was 0%; in test [1] (setting [8]), 83% (active); in test [1] (at 50.0 µM) it was 90.2% (active); in test [2] (setting [7]) it was -1%; in test [2] (setting [8]), 87% (active); in test [2] (at 50.0 µM) it was 67.2%. Further, the growth inhibition in test [3] (setting [7]) is -9%; in test [3] (setting [8]) it was 84% (active); in test [3] (at 50.0 µM), 93.4% (active); in test [4] (setting [7]), -6%; in test [4] (setting [8]), 79% (active); in test [4] (at 50.0 µM), 75.4% (active). The growth inhibition was -1% in test [5] (setting [7]); 82% (active) in test [5] (setting [8]); 34.7% in test [5] (at 50.0 µM); 11% in test [6] (setting [7]); 84% (active) in test [6] (setting [8]); 91.9% (active) in test [6] (at 50.0 µM).
